Reference: PubChem BioAssay (NCATS)
Inconclusive results are not listed. Calls of active or inactive are those of the source. The call rests on the fitted dose curve; in most records, active means well fitted inhibition curve with a large enough effect in the main read-out, with a control signal flat (not every such curve was filed as active); inconclusive means small, poorly fitted or top-dose-only effect, or effect the other way, or a change in a side signal; inactive means no such curve, though single readings can be large or run the other way.
Potency means the concentration at half of the fitted maximal effect.

Assay: Nrf2 qHTS screen for inhibitors: Validation (AID 493153); on activity change, negative = inhibition: % of control where 0% means no effect
Conditions: A549 ARE-Fluc reporter, 18-24 h; Potency: luciferase luminescence; viability change: measured here: cytotoxicity max response; luciferase luminescence, at 46.1 µM (top of the series); activity change, negative = inhibition: at the top concentration
In short: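 A549 cells carrying an ARE-driven firefly luciferase reporter, in 5% FBS OPTI-MEM, were treated with compounds in concentration-response for 18-24 h at 37°C. Viability was read by CellTiter-Fluor fluorescence, then Nrf2 activity by luciferase luminescence.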
With `COCCc1ccc(OCC(O)CNC(C)C)cc1` (stereo not drawn) the “activity change, negative = inhibition” value was 2.15% (inactive) and the viability change was -2.79%. With `NC(=O)N1c2ccccc2C=Cc2ccccc21` the “activity change, negative = inhibition” value was 6.38% (inactive) and the viability change was -0.0645%. In the case of `CCCCCN(CCCCC)C(=O)C(CCC(=O)O)NC(=O)c1ccc(Cl)c(Cl)c1` (stereo not drawn), the “activity change, negative = inhibition” value is reported as 2.49% (inactive) and the viability change is reported as 3.55%. In the case of `CN(C)CC[C@@H](c1ccc(Br)cc1)c1ccccn1`, the “activity change, negative = inhibition” value is reported as 31% (inactive) and the viability change is reported as 1.19%. For `CNCCC(Oc1ccccc1OC)c1ccccc1` (stereo not drawn), the “activity change, negative = inhibition” value was -19.3% (inactive) and the viability change was 4.36%. For `C[N+](C)(C)CCOC(=O)CCC(=O)OCC[N+](C)(C)C`, the “activity change, negative = inhibition” value was 2.71% (inactive) and the viability change was 0.0745%. With `NC(N)=N/N=C/c1c(Cl)cccc1Cl` the “activity change, negative = inhibition” value was -3.31% (inactive) and the viability change was 6.68%. For `C[N+](C)(C)CCCCCCCCCC[N+](C)(C)C`, the “activity change, negative = inhibition” value was -4.77% (inactive) and the viability change was -2.44%. With `COc1ccc(CN(CCN(C)C)c2ccccn2)cc1` the “activity change, negative = inhibition” value was -0.575% (inactive) and the viability change was 0.301%. For `CC[N+](C)(C)c1cccc(O)c1`, the “activity change, negative = inhibition” value was 9.39% (inactive) and the viability change was 0.744%. In the case of `c1cnc(N2CCN(Cc3ccc4c(c3)OCO4)CC2)nc1`, the “activity change, negative = inhibition” value is reported as -9.02% (inactive) and the viability change is reported as 2.39%. In the case of `CC1=C(C)C(=O)C(CCCCC#CCCCC#CCO)=C(C)C1=O`, the “activity change, negative = inhibition” value is reported as -9.34% (inactive) and the viability change is reported as 5.77%. With `CC(C)COCC(CN(Cc1ccccc1)c1ccccc1)N1CCCC1` (stereo not drawn) the “activity change, negative = inhibition” value was 21.1% (inactive) and the viability change was 2.97%. In the case of `CCCCNc1c(C(=O)OCC)c(C)nc2c1cnn2CC`, the “activity change, negative = inhibition” value is reported as -10.1% (inactive) and the viability change is reported as 2.43%. In the case of `CC(C)NNC(=O)c1ccncc1`, the “activity change, negative = inhibition” value is reported as 7.22% (inactive) and the viability change is reported as 1.54%. With `O=C(CCCN1CCC(O)(c2cccc(C(F)(F)F)c2)CC1)c1ccc(F)cc1` the “activity change, negative = inhibition” value was 0.768% (inactive) and the viability change was -9.85%. In the case of `CC1=NS(=O)(=O)c2cc(Cl)ccc2N1`, the “activity change, negative = inhibition” value is reported as -5.8% (inactive) and the viability change is reported as 3.36%. For `Cc1nc2c([nH]1)c(=O)n(C)c(=O)n2Cc1ccco1`, the “activity change, negative = inhibition” value was -16.5% (inactive) and the viability change was -1.43%. With `COC(=O)[C@@H](N)Cc1ccc(O)c(O)c1` the “activity change, negative = inhibition” value was -5.15% (inactive) and the viability change was -11.8%. In the case of `C[C@]12C=CC(=O)C=C1CC[C@H]1[C@@H]3C[C@@H](O)[C@](O)(C(=O)CO)[C@@]3(C)C[C@H](O)[C@@]12F`, the Potency is reported as 82 nM (active) and the viability change is reported as -4.26%. In the case of `Nc1c2c(nc3ccccc13)CCCC2O` (stereo not drawn), the “activity change, negative = inhibition” value is reported as 3.23% (inactive) and the viability change is reported as 6.52%. With `CCOC(=O)C1=C(C)NC(C)=C(C(=O)OC)C1c1cccc(Cl)c1Cl` (stereo not drawn) the “activity change, negative = inhibition” value was -6.71% (inactive) and the viability change was -3.98%. With `CC(=O)Nc1nnc(S(N)(=O)=O)s1` the “activity change, negative = inhibition” value was -14.6% (inactive) and the viability change was 3.35%. With `CC(N=C(NC#N)Nc1ccncc1)C(C)(C)C` (stereo not drawn) the “activity change, negative = inhibition” value was -2.47% (inactive) and the viability change was -0.502%. In the case of `c1ccc2c(c1)CCCC2C1=NCCN1` (stereo not drawn), the “activity change, negative = inhibition” value is reported as -6.13% (inactive) and the viability change is reported as -0.882%. With `CC(=O)OC(C)C[N+](C)(C)C` (stereo not drawn) the “activity change, negative = inhibition” value was -3.91% (inactive) and the viability change was 2.56%. With `Cc1ccc(=O)n(-c2ccccc2)c1` the “activity change, negative = inhibition” value was 16.1% (inactive) and the viability change was -2.33%. For `OC(CCN1CCCCC1)(c1ccccc1)C1CCCCC1` (stereo not drawn), the “activity change, negative = inhibition” value was 4.5% (inactive) and the viability change was -0.392%. For `CCN(CC)CCNC(=O)c1cc(S(C)(=O)=O)ccc1OC`, the “activity change, negative = inhibition” value was -2.94% (inactive) and the viability change was 10.1%.
